Results filed as inconclusive are left out. Unmarked numbers belong to inactive results. Activity calls are given as the source filed them. Calls come from the whole dose curve; as a rule, active = well fitted inhibition curve with a large enough effect; inconclusive = small, poorly fitted or top-dose-only effect; inactive = flat fitted curve, though single readings scatter.
test system: SC27B; experiment: qHTS profiling for inhibitors of Plasmodium falciparum proliferation (AID 504749); note: nearly all actives have a fitted effect of over 60% in size;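 for activity, negative = inhibition: 0% = DMSO vehicle and full inhibition = artemisinin control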; settings: P. falciparum in erythrocytes, SYBR Green DNA, 72 h; series mostly up to 28.7 µM; activity, negative = inhibition: at the top concentration
In short: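 Three-day growth assay of blood-stage parasites in erythrocytes (0.3% parasitemia, 2.5% hematocrit) at 37 C, 5% CO2, quantified by SYBR Green DNA staining after overnight detergent lysis.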
Potency is the fitted concentration of half-maximal effect.

| SMILES | activity, negative = inhibition | Potency |
| --- | --- | --- |
| CCCCCCCCCCCCCCCC(=O)OC[C@H](O)[C@H]1OC[C@@H](O)[C@@H]1O | 0.109% | – |
| CCCCC(=O)OCC(=O)[C@]1(O)Cc2c(O)c3c(c(O)c2[C@H](OC2CC(NC(=O)C(F)(F)F)C(O)C(C)O2)C1)C(=O)c1c(OC)cccc1C3=O (stereo not given in full) | – | 2510 nM (active) |
| C[C@H]1OC(OC2C(O)[C@@H](O)C(OC3C(O)[C@@H](O)C(O)O[C@@H]3CO)O[C@@H]2CO)[C@H](O)C(O)C1N[C@H]1C=C(CO)[C@@H](O)[C@H](O)C1O (stereo not given in full) | 14.8% | – |
| CCN(CC)CC(=O)Nc1c(C)cc(C)cc1C | -2.8% | – |
| CC(=O)N[C@H]1[C@H](O[C@@H]2c3ccc(c(Cl)c3)Oc3cc4cc(c3O[C@@H]3O[C@H](CO)[C@@H](O)[C@H](O)C3C)Oc3ccc(cc3Cl)C[C@H]3NC(=O)[C@@H](N)c5ccc(O)c(c5)Oc5cc(O)cc(c5)[C@H](NC3=O)C(=O)N[C@H]4C(=O)N[C@H]3C(=O)N[C@@H]2C(=O)N[C@@H](C(=O)O)c2cc(O)cc(O[C@H]4O[C@H](CO)[C@@H](O)C(O)[C@@H]4O)c2-c2cc3ccc2O)O[C@H](CO)[C@@H](O)[C@@H]1O (stereo not given in full) | 3.48% [at 12.8 µM] | – |
| NC(=O)c1ncn(C2OC(CO)C(O)C2O)c1N (stereo not given) | 13.1% | – |
| C[C@H]1[C@@H](OC(=O)CCC(=O)O)OC2OC3(C)CC[C@H]4[C@H](C)CC[C@@H]1[C@@]24OO3 (stereo not given in full) | – | 5 nM (active) |
| CC1(Cn2ccnn2)[C@H](C(=O)O)N2C(=O)C[C@H]2S1(=O)=O (stereo not given in full) | 1.26% | – |
| CN(C)CC/C=C1\c2ccccc2COc2ccc(CC(=O)O)cc21 | 2.63% | – |
| CCCC(=O)O[C@]1(C(=O)COC(C)=O)CC[C@H]2C3C[C@H](F)C4=CC(=O)C=CC4(C)[C@@]3(F)[C@@H](O)CC21C (stereo not given in full) | -7.86% | – |
| OCCN1CC(O)C(O)C(O)C1CO (stereo not given) | -0.44% | – |
| COc1cc2c(cc1O)CCN[C@@]21CS[C@H]2c3c(OC(C)=O)c(C)c4c(c3C(COC1=O)N1C2C2c3c(cc(C)c(OC)c3O)CC([C@@H]1O)N2C)OCO4 (stereo not given in full) | – | 0.8 nM (active) |
| CC(CCC(=O)O)C1CCC2C3C(=O)C[C@@H]4CC(=O)CC[C@@]4(C)C3CC(=O)[C@]12C (stereo not given in full) | -9.01% | – |
| C[n+]1c2cc(N)ccc2cc2ccc(N)cc21 | – | 1580 nM (active) |
| O=C(OC[C@@H]1O[C@@](O)(COC(=O)c2cccnc2)[C@H](OC(=O)c2cccnc2)[C@H]1OC(=O)c1cccnc1)c1cccnc1 | 7.34% | – |
| O=[N+]([O-])O[C@H]1CO[C@H]2[C@@H]1OC[C@H]2O | 6.62% | – |
| COc1cccc(OC)c1C(=O)NC1C(=O)N2C1SC(C)(C)C2C(=O)O (stereo not given) | 3.74% | – |
| NC[C@@H]1O[C@H](OC2[C@@H](CO)O[C@@H](OC3[C@H](O)[C@H](N)C[C@H](N)[C@H]3OC3O[C@H](CO)[C@@H](O)[C@H](O)[C@@H]3N)[C@H]2O)C(N)[C@H](O)[C@@H]1O (stereo not given in full) | 4.93% | – |
| Cc1ccc(S(=O)(=O)NC(=O)NC(C)Cc2ccccc2)cc1 (stereo not given) | 8.27% | – |
| OCCOC[C@H]1O[C@H](OCCO)[C@H](OCCO)[C@@H](OCCO)[C@@H]1OCCO (tested in a mixture with another compound) | 13% | – |

| SMILES | activity, negative = inhibition | Potency |
| --- | --- | --- |
| C[S+](C)CC[C@H](N)C(=O)O | 1.52% | – |
| CC[C@@H]1/C=C(\C)C[C@H](C)C[C@H](OC)[C@H]2O[C@@](O)(C(=O)C(=O)N3CCCC[C@H]3C(=O)O[C@H](/C(C)=C/[C@@H]3CC[C@H](Cl)[C@H](OC)C3)[C@H](C)[C@@H](O)CC1=O)[C@H](C)C[C@@H]2OC | -1.08% | – |
| NC(=O)C1CC2(NC(=O)NC2=O)c2cc(F)ccc2O1 (stereo not given) | 6.83% | – |
| CN1[C@@H]2CC[C@@H]1CC(OC(=O)[C@H](CO)c1ccccc1)C2 (stereo not given in full) | 6.65% | – |
| CC[C@@]1(O)C[C@H](O[C@H]2C[C@@H](N(C)C)[C@@H](O[C@H]3C[C@@H](O)[C@@H](O[C@H]4CCC(=O)[C@@H](C)O4)[C@@H](C)O3)[C@@H](C)O2)c2c(cc3c(c2O)C(=O)c2c(O)cccc2C3=O)[C@H]1C(=O)OC | – | 316 nM (active) |
| CCCCCCCCCCCC(=O)OCC(O)C1OCC(O)C1O (stereo not given) | -2% | – |
| C/C1=C2/[N-]C(C(CC(N)=O)[C@@]2(C)CCC(=O)NCC(C)OP(=O)([O-])O[C@H]2[C@@H](O)[C@@H](n3cnc4cc(C)c(C)cc43)O[C@@H]2CO)[C@]2(C)N=C(/C(C)=C3N=C(/C=C4N=C1C(CCC(N)=O)C\4(C)C)[C@@H](CCC(N)=O)[C@]\3(C)CC(N)=O)[C@@H](CCC(N)=O)[C@]2(C)CC(N)=O.CC(=O)O.[Co] (stereo not given in full) | -1.5% | – |
| CC1(C)OC[C@@H]2O[C@@]3(C(=O)O)OC(C)(C)O[C@@H]3[C@@H]2O1 | 8.37% | – |
| Cc1ccccc1N1C(=O)c2cc(N)ccc2N/C1=C\F | -12.8% | – |
| CCC(C(=O)O)C1OC(C(C)C(O)C(C)C(=O)C(CC)C2OC3(C=CC(O)C4(CCC(C)(C5CCC(O)(CC)C(C)O5)O4)O3)C(C)CC2C)C(C)CC1C (stereo not given) | – | 89.1 nM (active) |
| O=C1C(I)=CC(=C(c2cc(I)c(O)c(I)c2)c2ccccc2C(=O)O)C=C1I | -10.6% | – |
| NC(=O)NC(CCC(=O)O)C(=O)O (stereo not given) | -4% | – |
| COC1CC2CCC(C)[C@](O)(O2)C(=O)C(=O)N2CCCCC2C(=O)OC(C(C)CC2CCC(O)C(OC)C2)CC(=O)C(C)/C=C(/C)C(O)C(OC)C(=O)C(C)CC(C)C=CC=C/C=C\1C (stereo not given in full) | – | 2000 nM (active) |
| CC(=O)OCC(=O)[C@@]1(O)CCC2C3C[C@H](C)C4=CC(=O)C=CC4(C)C3C(O)CC21C (stereo not given in full) | 4.26% | – |
| CN[C@H](C)CCC=C(C)C | – | 355 nM (active) |
| CC1(C)C2CC[C@]1(C)[C@@H](O)C2 | 5.71% | – |
| OCC1O[C@H](Oc2ccc(O)cc2)C(O)C(O)C1O (stereo not given in full) | 2.19% | – |
| Nc1nc(F)nc2c1ncn2[C@@H]1O[C@H](CO)[C@@H](O)[C@H]1O | 4.51% | – |
| CC1OC(OC2CCC3(C)C(CCC4C3CC(O)C3(C)C(C5=CC(=O)OC5)CCC43O)C2)CC(O)C1OC1CC(O)C(OC2CC(O)C(OC3OC(CO)C(O)C(O)C3O)C(C)O2)C(C)O1 (stereo not given) | 1.08% | – |
| CC1OC(OCC2OC(Oc3c(-c4ccc(OCCO)c(OCCO)c4)oc4cc(OCCO)cc(O)c4c3=O)C(O)C(O)C2O)[C@@H](O)C(O)C1O (stereo not given in full) | -4.33% | – |

— PubChem BioAssay (NCATS)
